Test results taken from PubChem BioAssay (EPA / NIEHS).
Active and inactive are the calls of the source. How the source made its calls: active means hit-call score of the fitted dose curve at least 0.9, where 1 is the maximum; inactive means score below 0.9.

How the values were obtained:
[1] = ATG_E_Box_CIS: Attagene CIS-FACTORIAL HepG2 Assay for human Enhancer Box (E-box) (AID 2282936); conditions: HepG2 E-box cis-reporter transcription, actives raise or lower the signal
Summary of the method: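 Cells: HepG2 (human liver), transient MRTU transfection. Exposure 24 h. RNA → oligo(dT) RT → PCR → 6-FAM label → HpaI → CE. Activity fitted both directions relative to DMSO.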

[2] = ATG_M_61_CIS: Attagene CIS-FACTORIAL HepG2 Assay for M61 Transcription Factor (Internal Marker) (AID 2282937); conditions: HepG2 Attagene CIS-FACTORIAL M61 internal marker reporter; actives raise or lower the signal
Summary of the method: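 Transfect HepG2 with MRTUs; dose 24 h; isolate RNA; reverse-transcribe with DNase I treatment; PCR-amplify, FAM-label and cut with HpaI for 2 h at 37 C; resolve by CE. Bidirectional fitting against DMSO.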

[3] = ATG_M_19_CIS: Attagene CIS-FACTORIAL HepG2 Assay for M19 Transcription Factor (Internal Marker) (AID 2282939); conditions: HepG2 Attagene CIS-FACTORIAL M19 internal marker reporter; actives raise or lower the signal
Summary of the method: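 In this multiplexed cell assay, transiently transfected HepG2 reporter units report endogenous transcription-factor activity; after 24 hours of treatment, labelled reporter cDNA fragments are quantified by capillary electrophoresis and fitted bidirectionally against DMSO.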

[4] = ATG_ERE_CIS: Attagene CIS-FACTORIAL HepG2 Assay for Estrogen Response Element (ERE) (AID 2282940); conditions: HepG2 ERE cis-reporter, Attagene RNA transcript; actives raise or lower the signal
Summary of the method: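 Measuring endogenous transcription factor output, the assay doses transfected HepG2 cells for 24 hours and quantifies reporter transcripts by fluorescent RT-PCR and capillary electrophoresis, with DMSO as baseline.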

[5] = ATG_Ets_CIS: Attagene CIS-FACTORIAL HepG2 Assay for human Erythroblast Transformation Specific (ETS) (AID 2282941); conditions: HepG2 ETS cis-reporter transcription, actives raise or lower the signal
Summary of the method: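 Steps: transfect HepG2 with multiple reporter units; treat compound 24 h; isolate RNA, DNase-treat, reverse-transcribe; PCR-amplify, label with 6-FAM, digest with HpaI; separate by capillary electrophoresis. Activity fitted both directions versus DMSO.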

[6] = biological target: Hepatocyte nuclear factor 3-beta (Homo sapiens) (UniProt Q9Y261); assay: ATG_FoxA2_CIS: Attagene CIS-FACTORIAL HepG2 Assay for human Forkhead box A2 (FOXA2) (AID 2282942); conditions: HepG2 cis-reporter transcription factor activity, 24 h; actives raise or lower the signal
Summary of the method: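 24 h dosing of HepG2 bearing cis-reporter constructs; mRNA readout by RT-PCR/CE fluorescence; bidirectional fit, DMSO baseline.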

[7] = ATG_FoxO_CIS: Attagene CIS-FACTORIAL HepG2 Assay for human Forkhead box O (FoxO) (AID 2282943); conditions: HepG2 Attagene cis-reporter, FoxO element, mRNA; actives raise or lower the signal
Summary of the method: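 Endogenous transcription factor activity read from multiplexed cis-promoter reporter transcripts in transiently transfected HepG2, 24 h after dosing. Reporter RNA measured via RT-PCR plus capillary electrophoresis of FAM-labeled products; gain or loss relative to DMSO.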

[8] = ATG_GATA_CIS: Attagene CIS-FACTORIAL HepG2 Assay for human GATA Binding Protein (AID 2282944); conditions: HepG2 GATA cis-element reporter, Attagene multiplex mRNA; actives raise or lower the signal
Summary of the method: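 Measures endogenous transcription factor-driven reporter mRNA in HepG2 cells transiently carrying cis-regulated constructs. 24 h dosing; RNA via oligo(dT) reverse transcription, PCR, HpaI digestion, capillary electrophoresis; fitted relative to DMSO.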

[9] = ATG_GLI_CIS: Attagene CIS-FACTORIAL HepG2 Assay for human Zinc Finger Protein GLI1 (AID 2282945); conditions: HepG2, Attagene cis-factorial reporter mRNA, GLI element; actives raise or lower the signal
Summary of the method: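 Bidirectional curve fits relative to DMSO, using reporter mRNA levels from RT-PCR plus capillary electrophoresis. Cells were HepG2 transiently carrying cis-regulated reporter constructs, harvested 24 h after dosing.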

[10] = ATG_ISRE_CIS: Attagene CIS-FACTORIAL HepG2 Assay for human Interferon Regulatory Factor 1 (IRF1) binding to an Interferon-Stimulated Response Element (ISRE) (AID 2282948); conditions: HepG2 ISRE cis-reporter (Attagene), mRNA transcription readout; actives raise or lower the signal
Summary of the method: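 Transfected HepG2 (multiple reporter transcription units, cis elements) dosed 24 h. RNA → oligo(dT) RT → PCR → 6-FAM primer extension → HpaI → CE. DMSO = negative control/baseline.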

[11] = ATG_M_06_CIS: Attagene CIS-FACTORIAL HepG2 Assay for M06 Transcription Factor (Internal Marker) (AID 2282950); conditions: HepG2 Attagene CIS-FACTORIAL M06 internal marker reporter; actives raise or lower the signal
Summary of the method: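 One of many multiplexed endpoints: HepG2 reporter mRNA after 24 h dosing, detected by RT-PCR and capillary electrophoresis fluorescence; gain or loss of signal analysed against DMSO.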

[12] = biological target: Hypoxia-inducible factor 1-alpha (Homo sapiens) (UniProt Q16665); assay: ATG_HIF1a_CIS: Attagene CIS-FACTORIAL HepG2 Assay for human Hypoxia Inducible Factor 1 (HIF1A) (AID 2282951); conditions: HepG2 Attagene cis-factorial HIF1a reporter transcription; actives raise or lower the signal
Summary of the method: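 After 24 h chemical exposure of reporter-transfected HepG2 cells, reporter cDNA was PCR-amplified, labelled by 6-FAM primer extension (2 min 95 C, 20 s 68 C, 10 min 72 C), HpaI-cut (2 h, 37 C) and analysed by CE.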

[13] = biological target: Hepatocyte nuclear factor 6 (Homo sapiens) (UniProt Q9UBC0); assay: ATG_HNF6_CIS: Attagene CIS-FACTORIAL HepG2 Assay for human Hepatocyte Nuclear Factor 6 (HNF6) (AID 2282952); conditions: HepG2 Attagene cis-factorial HNF6 reporter transcription; actives raise or lower the signal
Summary of the method: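 Transiently transfected HepG2 cells expressing cis-regulated reporter transcription units were exposed to chemical for 24 h in a 24-well format. Reporter transcript abundance was determined by fluorescence capillary electrophoresis.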

[14] = biological target: Heat shock factor protein 1 (Homo sapiens) (UniProt Q00613); assay: ATG_HSE_CIS: Attagene CIS-FACTORIAL HepG2 Assay for human Heat Shock Transcription Factor 1 (HSE) (AID 2282953); conditions: HepG2 HSE cis-reporter, Attagene RNA transcription; actives raise or lower the signal
Summary of the method: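 Using HepG2 with transfected cis-driven reporter constructs, compound effects on endogenous factor activity are scored as reporter mRNA change at 24 h. Detection: RT-PCR, HpaI digestion, capillary electrophoresis; bidirectional fitting to DMSO.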

[15] = ATG_MRE_CIS: Attagene CIS-FACTORIAL HepG2 Assay for human Metal Responsive Element (MRE) (AID 2282954); conditions: HepG2 MRE cis-reporter transcription, Attagene multiplex; actives raise or lower the signal
Summary of the method: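 Transient MRTU transfection of HepG2 (FuGene 6); 24 h dosing; total RNA → oligo(dT) RT, PCR, 6-FAM primer extension, HpaI cut, CE. Bidirectional fit vs DMSO.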

[16] = ATG_PBREM_CIS: Attagene CIS-FACTORIAL HepG2 Assay for human Phenobarbital-responsive Enhancer Module (PBREM) (AID 2282955); conditions: HepG2 PBREM cis-reporter, Attagene multiplexed transcription; actives raise or lower the signal
Summary of the method: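 Measures endogenous factor action on a phenobarbital-responsive enhancer module. HepG2 transiently carrying cis reporters, 24 h treatment, mRNA read-out by RT-PCR plus capillary electrophoresis.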

[17] = ATG_EGR_CIS: Attagene CIS-FACTORIAL HepG2 Assay for human Early Growth Response 1 (EGR1) (AID 2282938); conditions: HepG2 Attagene CIS-FACTORIAL EGR reporter mRNA; actives raise or lower the signal
Summary of the method: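 After a 24 h treatment of transiently transfected HepG2 cells, total RNA was reverse-transcribed and reporter sequences PCR-amplified, labelled and run on capillary electrophoresis. Reporters sit under cis-regulatory promoters sensing endogenous factors.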

[18] = ATG_GRE_CIS: Attagene CIS-FACTORIAL HepG2 Assay for human Glucocorticoid Response Elements (GRE) (AID 2282947); conditions: HepG2 GRE cis-reporter, Attagene multiplex mRNA; actives raise or lower the signal
Summary of the method: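 Transient MRTU transfection of human HepG2 liver cells; cis-regulated reporters report endogenous factors. 24 h dosing → RNA isolation → RT-PCR → 6-FAM primer extension → HpaI cut → CE fragment analysis. Bidirectional fit, DMSO negative control.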

[19] = ATG_M_32_CIS: Attagene CIS-FACTORIAL HepG2 Assay for M32 Transcription Factor (Internal Marker) (AID 2282949); conditions: HepG2 Attagene cis-factorial M32 reporter, mRNA; actives raise or lower the signal;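 further: background control marker of the multiplexed CIS panel rather than a real target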
Summary of the method: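 Fluorescent capillary electrophoresis peaks of HpaI-digested, FAM-labelled RT-PCR reporter products give the signal. Source: transiently transfected human liver HepG2 cells, 24 h after chemical dosing; bidirectional fitting against DMSO.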

[20] = biological target: Bile acid receptor (Homo sapiens) (UniProt Q96RI1); assay: ATG_IR1_CIS: Attagene CIS-FACTORIAL HepG2 Assay for human Nuclear Receptor Subfamily 1 Group H Member 4 (NR1H4), IR1 submotif (AID 2282946); conditions: IR1 reporter transcription, actives raise or lower the signal
Summary of the method: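 Cells (human HepG2) carry transiently transfected cis-promoter reporter transcription units. Compounds are incubated 24 h, total RNA is reverse-transcribed and amplified, and labelled fragments are resolved by capillary electrophoresis. Curves use DMSO as baseline.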

Measured: AC50

Hepatocyte nuclear factor 3-beta (Homo sapiens), sequence (Q9Y261 whole entry, looked up): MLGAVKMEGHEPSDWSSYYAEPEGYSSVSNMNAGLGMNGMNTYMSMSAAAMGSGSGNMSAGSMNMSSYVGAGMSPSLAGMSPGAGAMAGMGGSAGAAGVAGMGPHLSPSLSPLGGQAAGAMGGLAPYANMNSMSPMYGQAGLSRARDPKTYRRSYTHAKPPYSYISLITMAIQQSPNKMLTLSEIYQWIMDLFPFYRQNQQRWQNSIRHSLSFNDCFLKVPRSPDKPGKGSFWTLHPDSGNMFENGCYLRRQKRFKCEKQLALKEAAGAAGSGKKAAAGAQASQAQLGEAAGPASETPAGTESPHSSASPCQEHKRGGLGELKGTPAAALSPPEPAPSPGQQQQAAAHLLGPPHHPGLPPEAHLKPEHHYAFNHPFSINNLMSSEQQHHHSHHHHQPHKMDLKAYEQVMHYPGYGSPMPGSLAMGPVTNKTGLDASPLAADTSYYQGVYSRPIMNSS
Bile acid receptor (Homo sapiens), sequence (Q96RI1 whole entry, looked up, the tested form may be a part): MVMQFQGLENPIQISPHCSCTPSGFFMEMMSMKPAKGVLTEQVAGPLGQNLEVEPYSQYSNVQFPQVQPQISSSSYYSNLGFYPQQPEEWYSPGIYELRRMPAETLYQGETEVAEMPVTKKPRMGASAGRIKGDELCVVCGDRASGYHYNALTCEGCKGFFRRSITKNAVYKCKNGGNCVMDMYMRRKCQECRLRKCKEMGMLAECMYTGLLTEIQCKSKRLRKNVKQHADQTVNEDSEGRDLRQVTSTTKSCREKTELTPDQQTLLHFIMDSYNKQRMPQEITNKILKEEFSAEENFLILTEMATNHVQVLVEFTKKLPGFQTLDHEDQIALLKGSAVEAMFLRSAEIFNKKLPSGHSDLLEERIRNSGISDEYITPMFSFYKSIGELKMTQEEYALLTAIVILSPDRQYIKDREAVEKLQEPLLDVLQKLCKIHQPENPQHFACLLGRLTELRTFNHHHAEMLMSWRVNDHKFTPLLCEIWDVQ
Heat shock factor protein 1 (Homo sapiens), sequence (Q00613 whole entry, looked up): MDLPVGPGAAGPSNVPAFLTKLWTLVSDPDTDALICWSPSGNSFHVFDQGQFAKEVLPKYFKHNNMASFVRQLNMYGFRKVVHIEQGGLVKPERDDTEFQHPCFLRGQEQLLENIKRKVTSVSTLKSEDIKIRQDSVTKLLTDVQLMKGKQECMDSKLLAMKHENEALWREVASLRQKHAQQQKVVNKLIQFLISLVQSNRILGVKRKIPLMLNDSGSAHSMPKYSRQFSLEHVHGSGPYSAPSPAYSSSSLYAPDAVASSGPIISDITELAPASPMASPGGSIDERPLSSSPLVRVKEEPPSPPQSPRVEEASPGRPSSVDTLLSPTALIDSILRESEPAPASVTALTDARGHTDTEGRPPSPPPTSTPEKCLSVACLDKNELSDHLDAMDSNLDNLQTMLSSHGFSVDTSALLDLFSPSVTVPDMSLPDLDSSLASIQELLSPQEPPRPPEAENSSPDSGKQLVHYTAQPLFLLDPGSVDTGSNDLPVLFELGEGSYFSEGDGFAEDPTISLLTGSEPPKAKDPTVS
Hypoxia-inducible factor 1-alpha (Homo sapiens), sequence (Q16665 whole entry, looked up): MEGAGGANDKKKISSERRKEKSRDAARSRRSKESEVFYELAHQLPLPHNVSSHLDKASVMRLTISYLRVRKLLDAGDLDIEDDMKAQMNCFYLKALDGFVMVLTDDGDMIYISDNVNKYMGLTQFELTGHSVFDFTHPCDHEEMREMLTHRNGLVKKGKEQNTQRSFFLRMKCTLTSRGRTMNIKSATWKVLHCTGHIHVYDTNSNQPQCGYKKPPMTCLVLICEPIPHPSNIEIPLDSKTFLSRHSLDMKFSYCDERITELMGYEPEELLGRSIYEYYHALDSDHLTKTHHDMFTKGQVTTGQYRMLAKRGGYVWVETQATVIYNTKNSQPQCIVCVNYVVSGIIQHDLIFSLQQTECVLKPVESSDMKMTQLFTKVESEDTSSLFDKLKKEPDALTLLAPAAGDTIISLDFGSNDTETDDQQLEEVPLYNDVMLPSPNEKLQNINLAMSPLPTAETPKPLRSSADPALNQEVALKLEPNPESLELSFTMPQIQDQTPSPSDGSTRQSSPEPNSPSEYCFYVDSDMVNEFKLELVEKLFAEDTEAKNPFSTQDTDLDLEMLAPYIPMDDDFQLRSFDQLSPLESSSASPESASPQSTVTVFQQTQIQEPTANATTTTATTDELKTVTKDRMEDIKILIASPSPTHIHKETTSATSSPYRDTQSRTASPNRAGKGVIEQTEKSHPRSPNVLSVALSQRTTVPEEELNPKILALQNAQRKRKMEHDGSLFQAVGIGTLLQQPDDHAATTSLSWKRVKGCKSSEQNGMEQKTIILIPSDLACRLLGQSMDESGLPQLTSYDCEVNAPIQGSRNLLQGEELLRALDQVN
Hepatocyte nuclear factor 6 (Homo sapiens), sequence (Q9UBC0 whole entry, looked up): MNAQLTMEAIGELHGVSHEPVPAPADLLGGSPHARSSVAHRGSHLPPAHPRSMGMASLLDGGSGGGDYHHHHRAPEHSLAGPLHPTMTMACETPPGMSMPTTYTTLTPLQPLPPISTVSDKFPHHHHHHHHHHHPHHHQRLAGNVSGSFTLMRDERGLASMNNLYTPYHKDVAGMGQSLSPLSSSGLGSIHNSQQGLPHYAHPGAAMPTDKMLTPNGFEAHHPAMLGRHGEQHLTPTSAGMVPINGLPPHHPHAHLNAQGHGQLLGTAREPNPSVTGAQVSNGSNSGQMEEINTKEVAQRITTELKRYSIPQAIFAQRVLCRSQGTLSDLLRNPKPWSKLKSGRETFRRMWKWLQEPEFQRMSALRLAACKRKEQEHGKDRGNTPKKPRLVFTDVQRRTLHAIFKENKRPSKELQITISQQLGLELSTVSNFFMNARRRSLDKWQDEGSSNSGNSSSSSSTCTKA

O=C1C(N(CO)C(=O)NCO)N(CO)C(=O)N1CO (stereo not given)
not listed: [17] | [18] | [19] | [20]
inactive: all other assays above

SCCc1cnccn1
active: [10] 43.3 µM
not listed: [3] | [6] | [20]
inactive: all other assays above

c1ccc2c(c1)ccc1cc3c(ccc4ccccc43)cc12
active: [4] 0.18 µM | [6] 0.0767 µM | [12] 0.364 µM
not listed: [10] | [14] | [16] | [17]
inactive: all other assays above

CC1=NC(C)OC1C (stereo not given)
active: [10] 100 µM | [14] 160 µM
not listed: [17] | [20]
inactive: all other assays above

CC(=O)C=CC1C(C)=CCC(C)C1(C)C (stereo not given)
not listed: [11] | [17] | [20]
inactive: all other assays above

Nc1nc2ccccc2[nH]1
active: [4] 77.9 µM
not listed: [17]
inactive: all other assays above

Nc1ccc(N)c(Cl)c1
active: [1] 33.5 µM | [4] 2.65 µM | [10] 45.7 µM | [13] 57.2 µM | [14] 8.3 µM | [16] 26.2 µM
not listed: [3] | [17] | [19]
inactive: all other assays above
